Counter-ions that a name gives are not always drawn.
Tests used:
Details in all cases: 20 µM
[1] = test system: Salmonella enterica typhimurium; assay: growth AUC normalised to DMSO control (fraction of control); higher = less growth inhibition, active = hit call of the paper
How it was run: (§1)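 After two anaerobic passages, pathogens were added at a starting OD578 of 0.01 to pre-reduced mGAM plates holding compound at 20 μM with 1% DMSO; hemin and NAD were supplemented for Haemophilus parainfluenzae. Sealed with breathable membranes, plates were read at OD578 hourly for 24 h, in three biological replicates. The trapezoidal rule, applied up to the exponential-to-stationary transition, gave the growth-curve AUC, which was normalised to DMSO controls on the same plate.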

[2] = test system: Shigella flexneri; assay: as above
How it was run: as §1

[3] = test system: Vibrio cholerae; assay: as above
How it was run: as §1

[4] = test system: Yersinia pseudotuberculosis; assay: as above
How it was run: as §1

[5] = test system: P. vulgatus RND KO; assay: growth AUC normalised to DMSO control (median) (fraction of control); higher = less growth inhibition, active = hit call of the paper
How it was run: (§2)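 In 96-well plates of mGAM seeded at OD578 0.01, strains that had been passaged twice overnight without oxygen were exposed to approved-drug library compounds at 20 μM with 1% DMSO. Hourly OD578 readings were taken for 24 h in an anaerobic incubator. The trapezoidal-rule area under the curve, with curves truncated at entry into stationary phase, was expressed relative to same-plate vehicle wells as the median of three biological replicates.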

[6] = test system: P. vulgatus WT; assay: as above
How it was run: as §2

[7] = test system: S. enterica typhimurium WT; assay: as above
How it was run: as §2

[8] = test system: S. enterica typhimurium tolC KO; assay: as above
How it was run: as §2

Measured: growth AUC normalised to DMSO control
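Throughout, for growth AUC normalised to DMSO control (median): active when median AUC fell below 0.1.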

CN(C)CC/C=C1/c2ccccc2Sc2ccc(Cl)cc21 [Chlorprothixene hydrochloride]
inactive: [1] 0.997 | [2] 0.988 | [4] 0.996 | [5] 0.904 | [6] 0.887 | [7] 0.999 | [8] 0.912
active: [3] 0.817

Cc1cccc(C)c1NC(=O)C(C)N (stereo not given) [Tocainide hydrochloride]
inactive: [1] 1 | [2] 0.967 | [3] 1.01 | [4] 0.985 | [5] 1.02 | [6] 1.02 | [7] 0.999 | [8] 1

COc1ccc(C(Cl)=C(c2ccc(OC)cc2)c2ccc(OC)cc2)cc1 [Chlorotrianisene]
inactive: [1] 0.994 | [2] 0.944 | [3] 0.983 | [4] 1.01 | [5] 0.96 | [6] 0.928 | [7] 0.978 | [8] 0.993

CNC(C)CCC=C(C)C (stereo not given) [Isometheptene mucate]
inactive: [1] 0.988 | [2] 0.995 | [3] 1.01 | [4] 1 | [5] 1.01 | [6] 1.02 | [7] 1.01 | [8] 1

OCC(O)CN1CCN(c2ccccc2)CC1 (stereo not given) [Dropropizine]
inactive: [1] 1.02 | [2] 1.06 | [3] 1.04 | [4] 1.01 | [5] 1.05 | [6] 1.06 | [7] 0.991 | [8] 0.981

CC(C)(C)NC[C@@H](O)COc1cccc2c1CCCC2=O [(+) Levobunolol hydrochloride]
inactive: [1] 0.982 | [2] 0.943 | [3] 0.978 | [4] 0.987 | [5] 0.999 | [6] 0.975 | [7] 0.993 | [8] 0.993

CC12CC3CC(C)(C1)CC(N)(C3)C2 [Memantine hydrochloride]
inactive: [1] 0.997 | [2] 0.99 | [3] 1.01 | [4] 0.985 | [5] 1.01 | [6] 1.02 | [7] 1.01 | [8] 1

CC(c1cc2ccccc2s1)N(O)C(N)=O (stereo not given) [Zileuton]
inactive: [1] 0.987 | [2] 0.986 | [3] 1 | [4] 0.931 | [5] 1.01 | [6] 0.985 | [7] 1 | [8] 0.993

CCc1nn(CCCN2CCN(c3cccc(Cl)c3)CC2)c(=O)n1CCOc1ccccc1 [Nefazodone hydrochloride]
inactive: [1] 1 | [2] 0.985 | [3] 0.932 | [4] 1.01 | [5] 0.928 | [6] 0.922 | [7] 1 | [8] 0.894

CCOC(=O)/C=C(C)/C=C/C=C(C)/C=C/c1c(C)cc(OC)c(C)c1C [Etretinate]
inactive: [1] 1.01 | [2] 1.03 | [3] 0.998 | [4] 1 | [5] 1.03 | [6] 1.06 | [7] 1 | [8] 0.991

CCCc1nn(C)c2c(=O)[nH]c(-c3cc(S(=O)(=O)N4CCN(C)CC4)ccc3OCC)nc12 [Sildenafil]
inactive: [1] 1.02 | [2] 1.07 | [3] 1.06 | [4] 1.03 | [5] 1.02 | [6] 1.02 | [7] 1.02 | [8] 1

COc1ccc2cc(CCC(C)=O)ccc2c1 [Nabumetone]
inactive: [1] 1.03 | [2] 0.998 | [3] 0.929 | [4] 0.999 | [5] 0.99 | [6] 1 | [7] 1 | [8] 0.963

COc1ccc2c(c1)c(CC(=O)OCC(=O)O)c(C)n2C(=O)c1ccc(Cl)cc1 [Acemetacin]
inactive: [1] 0.979 | [2] 0.965 | [3] 0.985 | [4] 0.985 | [5] 0.855 | [6] 0.866 | [7] 0.993 | [8] 0.969

NCc1ccc(S(N)(=O)=O)cc1 [Mafenide hydrochloride]
inactive: [1] 1 | [2] 0.998 | [3] 1.03 | [4] 0.969 | [5] 0.963 | [6] 0.815 | [7] 1.01 | [8] 1

CCc1c(C)[nH]c2c1C(=O)C(CN1CCOCC1)CC2 (stereo not given) [Molindone hydrochloride]
inactive: [1] 1 | [2] 1.02 | [3] 1.04 | [4] 1.01 | [5] 1.03 | [6] 1.05 | [7] 1.02 | [8] 1.01

Reference: the supplement of paper PMC12350171
